The nature of assay [1]: compounds altering circadian rhythm period length – cell-based, LOPAC library, luminescence reporter (AID 2774).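 Also: values are relative to mean of DMSO wells on each plate.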 To be noted: circadian reporter cells, at 7 µM, actives lie on both sides.
For assay [2], the system named is Hepatitis C virus NS3 helicase. The experiment in a line: blockers of NS3h binding to ssDNA – biochemical, fluorescence polarization, LOPAC1280 library, primary screen (AID 687035; in the data active = inhibition above about 37%). To be noted: Purified HCV NS3 helicase, Cy5-dT15 ssDNA binding fluorescence polarization; stronger effect = higher value; concentration not given here.
Assay [3] can be described thus: compounds altering Cy5-DNA-NS3h complex signal – biochemical, LOPAC1280, artefact control for HCV NS3 helicase inhibitor project (AID 687037). To be noted: Cy5-DNA-NS3h complex fluorescence interference counterscreen. For orientation: Counterscreens check selectivity or assay interference.
Assay [4] is described as follows: viability loss with induced miR-34 in A549 – imaging, A549 dox-inducible miR-34, nuclei and caspase counts, primary screen (AID 1347080;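 active = compounds whose cell count with miR-34 switched on is under 0.7 times the count with it off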). To be noted: A549 miR-34 inducible, Hoechst nuclei count, 48 h.
Assay [5] in a line: blockers of cellular phospholipid synthesis – cell-based, LOPAC library, screen 4, primary screen (AID 1347384). To be noted: animal cells, phospholipid biosynthesis inhibition screen; at 10 µM.
A short description of assay [6]: galactose survival enhancers in mitochondrial complex I cybrids – cell-based, galactose medium, ATP luminescence, primary screen (AID 1645843;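 active = z-score of at least 1.8 in each of two replicates, scored against plate mean and spread of sample wells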;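 also: positive z means more ATP and so rescue of galactose-driven cybrid death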). To be noted: complex I mutant cybrid cells, 72 h, stronger effect = higher value.
Setting [7] is: stronger effect = lower value, cell number ratio, induced over uninduced.
[8] abbreviates: measured here: relative caspase fold change +Dox/-Dox.
[9] abbreviates: measured here: total cells with miR-34 induction, stronger effect = lower value.
Setting [10] is: measured here: total cells without miR-34 induction.

Molecules are shown by their SMILES. Active and inactive are the calls of the source. Unless noted, no rule for the calls is given here.

Consider `O=C(O)CCC(C(=O)O)N1C(=O)c2ccccc2C1=O` (configuration not stated), for which, in assay [1], the period change is -0.075 h (inactive). In addition, the inhibition in assay [2] is -4% (inactive). Also, in assay [3], the fluorescence ratio (interference) was 1 (inactive). The fold change in assay [4] (setting [7]) is 1.05 (inactive); in assay [4] (setting [8]), 0.915. Also, the cell count is 10300 in assay [4] (setting [9]) and 9760 in assay [4] (setting [10]). In addition, the compound was classed as inactive in assay [5]. In assay [6], the z-score is 0.255 (inactive).

Turning to `CN1CCc2cc(NC(=O)Nc3cccnc3)ccc21`, in assay [1], the period change is 0.02 h (inactive). Besides, the inhibition in assay [2] is -2% (inactive). The fluorescence ratio (interference) in assay [3] is 1 (inactive). Also, the fold change in assay [4] (setting [7]) is 1.02 (inactive); in assay [4] (setting [8]) it was 2.86. Further, the cell count came to 10800 in assay [4] (setting [9]) and 10700 in assay [4] (setting [10]). For the same compound, in assay [5], the compound was called inactive. The z-score in assay [6] is 1.34 (inactive).

Regarding `NCCCCCCCCCCN`, in assay [1], the period change is 0 h (inactive). Also, the inhibition in assay [2] was 2% (inactive). Besides, the fluorescence ratio (interference) in assay [3] is 1 (inactive). In addition, the results for the fold change in assay [4] (setting [7]) and in assay [4] (setting [8]) were 0.948 (inactive) and 1.23, respectively. Besides, the cell count in assay [4] (setting [9]) turned out to be 10300; in assay [4] (setting [10]), 10900. Also, the call in assay [5] was inactive. In assay [6], the z-score is -0.23 (inactive).

Consider `C=CCN1CCc2c(cc(O)c(O)c2Cl)C(c2ccccc2)C1` (configuration not stated), for which the period change in assay [1] was 0.25 h (inactive). The inhibition in assay [2] is -4% (inactive). Further, in assay [3], the fluorescence ratio (interference) was 1 (inactive). The values for the fold change in assay [4] (setting [7]) and in assay [4] (setting [8]) were 1.02 (inactive) and 1.32, respectively. In addition, the figures for the cell count in assay [4] (setting [9]) and in assay [4] (setting [10]) were 7830 and 7660, respectively. For the same compound, the outcome in assay [5] was inactive. For the same compound, in assay [6], the z-score is -0.925 (inactive).

Consider `Nc1ncnc2c1nc(Br)n2C1OC2COP(=O)(O)O[C@@H]2C1O` (some centres not stated), for which the period change in assay [1] was -0.095 h (inactive). Also, the inhibition in assay [2] is -5% (inactive). In addition, the fluorescence ratio (interference) in assay [3] is 0.9 (inactive). Besides, the values for the fold change in assay [4] (setting [7]) and in assay [4] (setting [8]) were 0.962 (inactive) and 1.6, respectively. Also, the cell count in assay [4] (setting [9]) is 8440; in assay [4] (setting [10]), 8780. Besides, in assay [5], the compound was called inactive. Further, the z-score in assay [6] was 0.735 (inactive).

As to `CC(=O)N[C@H](C(=O)O)C(C)(C)SN=O`, the period change in assay [1] is 0.185 h (inactive). Also, the inhibition in assay [2] is -4% (inactive). Also, the fluorescence ratio (interference) in assay [3] was 1 (inactive). In addition, the fold change is 1.07 (inactive) in assay [4] (setting [7]) and 1.19 in assay [4] (setting [8]). Further, the cell count was determined as 11100 in assay [4] (setting [9]) and 10400 in assay [4] (setting [10]). Also, in assay [5], the compound was called inactive. The z-score in assay [6] is -0.22 (inactive).

As for `CC[C@@H](C)[C@H]1O[C@]2(CC[C@@H]1C)C[C@@H]1C[C@@H](C/C=C(\C)[C@@H](O[C@H]3C[C@H](OC)[C@@H](O[C@H]4C[C@H](OC)[C@@H](O)[C@H](C)O4)[C@H](C)O3)[C@@H](C)/C=C/C=C3\CO[C@@H]4[C@H](O)C(C)=C[C@@H](C(=O)O1)[C@]34O)O2`, the period change in assay [1] was 0.095 h (inactive). Besides, the inhibition in assay [2] was -2% (inactive). The fluorescence ratio (interference) in assay [3] was 1 (inactive). Moreover, the fold change in assay [4] (setting [7]) is 0.888 (inactive); in assay [4] (setting [8]) it was 0.534. The cell count in assay [4] (setting [9]) turned out to be 1760; in assay [4] (setting [10]) it was 1980. Moreover, the outcome in assay [5] was inactive. Further, in assay [6], the z-score is -1.29 (inactive).

For the compound `CNCC[C@H](Oc1ccc(C(F)(F)F)cc1)c1ccccc1`, in assay [1], the period change was 0.185 h (inactive). In addition, the inhibition in assay [2] is -2% (inactive). Also, the fluorescence ratio (interference) in assay [3] was 1 (inactive). Also, the values for the fold change in assay [4] (setting [7]) and in assay [4] (setting [8]) were 1.08 (inactive) and 0.944, respectively. Further, the cell count in assay [4] (setting [9]) was 7270; in assay [4] (setting [10]) it was 6730. The outcome in assay [5] was inactive. Moreover, the z-score in assay [6] was -0.925 (inactive).

For the compound `COc1cc(/C=C(\C#N)C(=O)c2ccc(O)c(O)c2)cc(I)c1O`, in assay [1], the period change is 0.035 h (inactive). Further, the inhibition in assay [2] is 37% (active). Besides, the fluorescence ratio (interference) in assay [3] was 0.9 (inactive). Further, the fold change in assay [4] (setting [7]) is 0.957 (inactive); in assay [4] (setting [8]), 1.26. Moreover, the results for the cell count in assay [4] (setting [9]) and in assay [4] (setting [10]) were 9980 and 10400, respectively. In addition, the compound was called inactive in assay [5]. Further, in assay [6], the z-score was 0.8 (inactive).

With `O=C(O)C1CN(CCCP(=O)(O)O)CCN1` (configuration not stated), the period change in assay [1] is 0.255 h (inactive). Further, the inhibition in assay [2] is 1% (inactive). Besides, the fluorescence ratio (interference) in assay [3] is 1 (inactive). The fold change is 0.99 (inactive) in assay [4] (setting [7]) and 1.52 in assay [4] (setting [8]). Further, the cell count was determined as 10000 in assay [4] (setting [9]) and 10100 in assay [4] (setting [10]). In addition, the call in assay [5] was inactive. For the same compound, in assay [6], the z-score was 0.45 (inactive).

As for `O=C(O)[C@H]1NCCC[C@H]1C(=O)O`, in assay [1], the period change is 0.06 h (inactive). Further, the inhibition in assay [2] was -2% (inactive). The fluorescence ratio (interference) in assay [3] was 1 (inactive). For the same compound, the fold change was 1.06 (inactive) in assay [4] (setting [7]) and 2.09 in assay [4] (setting [8]). Further, the cell count in assay [4] (setting [9]) stood at 10400; in assay [4] (setting [10]) it was 9820. In assay [5], the result was inactive. The z-score in assay [6] is 0.52 (inactive).

Regarding `COc1cc(CC(=O)O)ccc1O`, the period change in assay [1] is 0.03 h (inactive). Also, the inhibition in assay [2] is 1% (inactive). The fluorescence ratio (interference) in assay [3] was 1 (inactive). Besides, the fold change is 1.05 (inactive) in assay [4] (setting [7]) and 0.734 in assay [4] (setting [8]). In addition, the cell count in assay [4] (setting [9]) is 10100; in assay [4] (setting [10]), 9570. Moreover, the result in assay [5] was inactive. Besides, the z-score in assay [6] is 0.08 (inactive).

`CCCn1c(=O)c2c(ncn2C)n(CCC)c1=O`: the period change in assay [1] is -0.02 h (inactive). Further, the inhibition in assay [2] is -3% (inactive). Also, the fluorescence ratio (interference) in assay [3] was 1.1 (inactive). Further, the fold change in assay [4] (setting [7]) is 1 (inactive); in assay [4] (setting [8]) it was 1.17. In addition, the cell count in assay [4] (setting [9]) worked out at 10000; in assay [4] (setting [10]), 9990. Moreover, the result in assay [5] was inactive. Also, the z-score in assay [6] is 0.46 (inactive).

With `Nn1nnc2ccccc21`, in assay [1], the period change was -0.155 h (inactive). Further, the inhibition in assay [2] is -1% (inactive). Further, the fluorescence ratio (interference) in assay [3] is 1 (inactive). Further, the fold change in assay [4] (setting [7]) is 1.06 (inactive); in assay [4] (setting [8]) it was 1.77. Also, the cell count came out at 10600 in assay [4] (setting [9]) and 9990 in assay [4] (setting [10]). Further, the outcome in assay [5] was inactive. Moreover, in assay [6], the z-score was 0.305 (inactive).

For `Nc1nc2[nH]c(=O)cnc2c(=O)[nH]1`, the period change in assay [1] is 0 h (inactive). Moreover, in assay [2], the inhibition was -5% (inactive). In assay [3], the fluorescence ratio (interference) is 1 (inactive). The fold change was 1.09 (inactive) in assay [4] (setting [7]) and 0.997 in assay [4] (setting [8]). The cell count in assay [4] (setting [9]) was found to be 10400; in assay [4] (setting [10]), 9560. The compound was classed as inactive in assay [5]. Besides, the z-score in assay [6] is 0.655 (inactive).

`CC1CN(S(=O)(=O)c2cccc3cnccc23)CCN1` (configuration not stated): the period change in assay [1] was 0.475 h (inactive). Moreover, the inhibition in assay [2] is -6% (inactive). Further, in assay [3], the fluorescence ratio (interference) is 0.9 (inactive). For the same compound, the fold change is 1.09 (inactive) in assay [4] (setting [7]) and 0.736 in assay [4] (setting [8]). The figures for the cell count in assay [4] (setting [9]) and in assay [4] (setting [10]) were 11600 and 10600, respectively. Moreover, the compound was called inactive in assay [5]. Further, the z-score in assay [6] is 0.18 (inactive).

For `NCCS(=O)O`, the period change in assay [1] is 0.035 h (inactive). In assay [2], the inhibition was -3% (inactive). In addition, in assay [3], the fluorescence ratio (interference) was 1 (inactive). In addition, the fold change was 1 (inactive) in assay [4] (setting [7]) and 0.978 in assay [4] (setting [8]). Moreover, the cell count in assay [4] (setting [9]) is 10600; in assay [4] (setting [10]), 10500. Also, the result in assay [5] was inactive. Also, the z-score in assay [6] was 0.415 (inactive).

With `OCC1O[C@H](O)C(Cl)C(O)C1O` (some centres not stated), the period change in assay [1] is 0.3 h (inactive). For the same compound, in assay [2], the inhibition is -1% (inactive). Further, the fluorescence ratio (interference) in assay [3] is 1 (inactive). Moreover, the fold change in assay [4] (setting [7]) was 0.973 (inactive); in assay [4] (setting [8]) it was 1.54. Moreover, the cell count in assay [4] (setting [9]) is 9780; in assay [4] (setting [10]), 10100. For the same compound, in assay [5], the result was inactive. In addition, the z-score in assay [6] is -0.395 (inactive).

One may read the inhibition as the drop in the measured response relative to a control, in per cent.

Source of the values: PubChem BioAssay.
